Experimental data as given in PubChem BioAssay (NCATS).
Values joined by “and” are separate entries in the source; they are usually repeats but may differ in a detail not shown here. Equal values may be shown once. Records with an inconclusive call do not appear. Where a call stands in place of a potency, no number is given. Active and inactive are the calls of the source. Calls come from the whole dose curve.

Assays:
[1] = Cytotoxicity counterscreen for inhibitors of SARS-CoV-2 cell entry (AID 1645845); settings: outcome: dose series up to 57.1 µM unless noted; note: nearly all actives have a fitted effect of over 50% in size
Procedure, shortened: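 Counterscreen run in the same HEK293-ACE2 line as the pseudotyped-particle entry assay, without particles. Viability after 48 h at 37 C was read as ATP luminescence, scaled between cell-containing and cell-free wells.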

[2] = Primary qHTS to identify inhibitors of SARS-CoV-2 cell entry (AID 1645846); settings: SARS-CoV-2 pseudovirus cell entry assay, luminescence; activity change, negative = inhibition: at 57.1 µM (top of the series) unless noted; note: nearly all actives have a fitted effect of over 45% in size
Procedure, shortened: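 HEK293-ACE2 (Expi293F, stable hACE2), 1500 cells/well, o/n 37C; cpd 23 nL pin, 1 h; MLV-PP w/ SARS-CoV-2-S (Wuhan-Hu-1, Δ19 C-term); 48 h 37C; Bright-Glo luminescence; normalized vs S-PP and bald PP.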

SMILES	Potency [1]	activity change, negative = inhibition [2]	Potency [2]
NCC(=O)Nc1cncc(-c2nn3c(=O)cc(N4CCNCC4)nc3s2)c1	inactive	-55.5%	
CO[C@H]1/C=C/O[C@@]2(C)Oc3c(C)c(O)c4c(O)c(c5c(c4c3C2=O)=NC2(CCN(CC(C)C)CC2)N=5)NC(=O)/C(C)=C/C=C/[C@H](C)[C@H](O)[C@@H](C)[C@@H](O)[C@@H](C)[C@H](OC(C)=O)[C@@H]1C	inactive		inactive
Nc1cccc2c1CN([C@H]1CCC(=O)NC1=O)C2=O	inactive	-16.6%	
CNC(=O)Cn1cc(-c2ccc3c(c2)C(F)CC32NC(=O)N(CC(=O)N(Cc3ccc(F)cc3)[C@@H](C)C(F)(F)F)C2=O)cn1 (stereo partly drawn)	inactive	-19.9% and -7.29%	
